Assay results taken from PubChem BioAssay (EPA / NIEHS).
Active and inactive are the calls of the source. The calls were made as follows: active = hit-call score of the fitted dose curve at least 0.9, where 1 is the maximum; inactive = score below 0.9.

What was measured:
[1] = read-out: Transforming growth factor beta 1 (TGFb1), TGFB1 (gene 7040); experiment: BSK_KF3CT_TGFb1: BioMAP Diversity Plus: KF3CT Assay for Transforming growth factor beta 1 (TGFb1) Biomarker Activity (AID 2283072); settings: primary human keratinocytes with fibroblasts; actives raise or lower the signal
In short: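 TGF-b1 ELISA on a 24 h dosed co-culture of human keratinocytes and foreskin fibroblasts; cytotoxicity tracked in parallel cultures by SRB staining.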

[2] = read-out: C-C motif chemokine 2 (Homo sapiens) (UniProt P13500); experiment: BSK_KF3CT_MCP1: BioMAP Diversity Plus: KF3CT Assay for Monocyte Chemoattractant Protein 1 (MCP1/CCL2) Biomarker Activity (AID 2283073); settings: primary human keratinocytes with fibroblasts; actives raise or lower the signal
In short: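 Human keratinocyte–foreskin fibroblast co-culture; MCP-1 measured by ELISA 24 h after dosing. Bidirectional fit vs DMSO; cytotoxicity tracked by SRB total protein in parallel cultures.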

[3] = read-out: Matrix Metallopeptidase 9 (MMP9), MMP9 (gene 4318); experiment: BSK_KF3CT_MMP9: BioMAP Diversity Plus: KF3CT Assay for Matrix Metallopeptidase 9 (MMP9) Biomarker Activity (AID 2283074); settings: primary human keratinocytes with fibroblasts; actives raise or lower the signal;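 as to AC50: MMP9 protein level quantified by ELISA in the co-culture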
In short: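 ELISA read-out of MMP-9 at 24 h post-dosing in a co-culture of human skin keratinocytes and foreskin fibroblasts. Gain or loss of signal was fitted in both directions against DMSO.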

[4] = read-out: urokinase plasminogen activator (uPA), PLAU (gene 5328); experiment: BSK_KF3CT_uPA: BioMAP Diversity Plus: KF3CT Assay for urokinase plasminogen activator (uPA) Biomarker Activity (AID 2283075); settings: primary human keratinocytes with fibroblasts; actives raise or lower the signal
In short: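 Skin co-culture (keratinocytes + foreskin fibroblasts), human primary; 24 h post-dose; uPA by ELISA; gain/loss fit vs DMSO baseline.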

[5] = read-out: CD40, CD40 (gene 958); experiment: BSK_LPS_CD40: BioMAP Diversity Plus: LPS Assay for CD40 Biomarker Activity (AID 2283076); settings: primary human HUVEC with PBMC; actives raise or lower the signal
In short: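 HUVEC plus PBMC co-culture stimulated with LPS; CD40 quantified by ELISA 24 h after compound dosing. Fitting was bidirectional relative to DMSO. SRB staining of parallel cultures flagged overt cytotoxicity.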

[6] = read-out: E-selectin (Homo sapiens) (UniProt P16581); experiment: BSK_LPS_Eselectin: BioMAP Diversity Plus: LPS Assay for Eselectin Biomarker Activity (AID 2283077); settings: primary human HUVEC with PBMC; actives raise or lower the signal
In short: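 Human umbilical vein endothelial cells co-cultured with PBMC under LPS stimulation; cell-surface E-selectin measured by ELISA 24 h after dosing. Change in either direction versus DMSO, with SRB total-protein staining in parallel cultures for cytotoxicity.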

[7] = read-out: Interleukin-8 (IL8), CXCL8 (gene 3576); experiment: BSK_LPS_IL8: BioMAP Diversity Plus: LPS Assay for Interleukin-8 (IL8) Biomarker Activity (AID 2283078); settings: primary human HUVEC with PBMC; actives raise or lower the signal
In short: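 Human umbilical vein endothelial cells co-cultured with PBMC, LPS-stimulated, exposed to compound for 24 h. IL-8 quantified by ELISA; fitted in both directions against DMSO, with SRB total-protein staining of parallel cultures for cytotoxicity.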

[8] = BSK_LPS_SRB: Viability Assessment in the BioMAP Diversity Plus: LPS Assay (AID 2283079); settings: primary human HUVEC with PBMC;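 also: total protein by sulforhodamine B absorbance as a cytotoxicity measure; measured one day after compound addition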
In short: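 Co-culture of human umbilical vein endothelial cells and PBMC, read 24 h after dosing. Total protein by 0.1% SRB staining after 10% TCA fixation, absorbance at 560 nm; bidirectional fit against DMSO.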

[9] = read-out: Interleukin-1 alpha (IL1a), IL1A (gene 3552); experiment: BSK_LPS_IL1a: BioMAP Diversity Plus: LPS Assay for Interleukin-1 alpha (IL1a) Biomarker Activity (AID 2283080); settings: primary human HUVEC with PBMC; actives raise or lower the signal
In short: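 Human umbilical vein endothelial cells co-cultured with PBMC and stimulated with LPS; IL-1a measured by ELISA 24 h after dosing. Bidirectional fitting against DMSO; cytotoxicity checked by SRB staining in parallel cultures.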

[10] = read-out: Monocyte Chemoattractant Protein-1 (MCP1), CCL2 (gene 6347); experiment: BSK_LPS_MCP1: BioMAP Diversity Plus: LPS Assay for Monocyte Chemoattractant Protein-1 (MCP1) Biomarker Activity (AID 2283081); settings: primary human HUVEC with PBMC; actives raise or lower the signal;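 as to AC50: secreted MCP-1 protein quantified by ELISA in culture supernatant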
In short: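 Human umbilical vein endothelial cells co-cultured with PBMC, LPS-stimulated; secreted MCP-1 measured by ELISA 24 h after compound addition. Bidirectional curve fitting against DMSO baseline; SRB total-protein staining in parallel cultures for cytotoxicity.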

[11] = BSK_LPS_PGE2: BioMAP Diversity Plus: LPS Assay for Prostaglandin E2 (PGE2) Biomarker Activity (AID 2283082); settings: primary human HUVEC with PBMC; actives raise or lower the signal;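 as to AC50: secreted prostaglandin E2 measured by ELISA in LPS-stimulated co-culture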
In short: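 Primary human endothelial cells and blood mononuclear cells, co-cultured with LPS, receive test chemical; PGE2 ELISA follows at 24 h, with SRB-stained parallel cultures flagging cytotoxicity.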

[12] = read-out: Macrophage colony-stimulating factor (MCSF), CSF1 (gene 1435); experiment: BSK_LPS_MCSF: BioMAP Diversity Plus: LPS Assay for Macrophage colony-stimulating factor (MCSF) Biomarker Activity (AID 2283083); settings: primary human HUVEC with PBMC; actives raise or lower the signal
In short: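 HUVEC–PBMC co-culture, M-CSF measured by ELISA 24 h after chemical dosing. Fitted in both directions relative to DMSO as negative control; overt cytotoxicity assessed by SRB total-protein staining in parallel cultures.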

[13] = read-out: Tissue Factor, F3 (gene 2152); experiment: BSK_LPS_TissueFactor: BioMAP Diversity Plus: LPS Assay for Tissue Factor Biomarker Activity (AID 2283084); settings: primary human HUVEC with PBMC; actives raise or lower the signal
In short: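 Human umbilical vein endothelial cells co-cultured with PBMC were dosed with compound. Cell-surface CD142 was measured by ELISA 24 h later. Activity was fitted bidirectionally against DMSO, with SRB total-protein staining in parallel cultures for cytotoxicity.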

[14] = read-out: Vascular cell adhesion molecule 1 (VCAM1), VCAM1 (gene 7412); experiment: BSK_LPS_VCAM1: BioMAP Diversity Plus: LPS Assay for Vascular cell adhesion molecule 1 (VCAM1) Biomarker Activity (AID 2283086); settings: primary human HUVEC with PBMC; actives raise or lower the signal
In short: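 Measured by ELISA: VCAM-1 in LPS-activated HUVEC/PBMC co-cultures 24 h after treatment. Values reflect bidirectional fitting with DMSO as baseline.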

[15] = read-out: CD38, CD38 (gene 952); experiment: BSK_SAg_CD38: BioMAP Diversity Plus: SAg Assay for CD38 Biomarker Activity (AID 2283087); settings: primary human HUVEC with PBMC; actives raise or lower the signal
In short: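 Measures CD38 on a human endothelial/PBMC co-culture driven by SEB and TSST-1, 24 h after compound exposure, using ELISA with fluorescence detection; DMSO defines baseline for bidirectional curve fitting.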

[16] = read-out: CD40, CD40 (gene 958); experiment: BSK_SAg_CD40: BioMAP Diversity Plus: SAg Assay for CD40 Biomarker Activity (AID 2283088); settings: primary human HUVEC with PBMC; actives raise or lower the signal
In short: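 HUVEC plus PBMC co-culture, superantigen-activated, with CD40 read by ELISA 24 h after dosing. Curves fitted in both directions against DMSO. Overt cytotoxicity checked by parallel SRB total-protein staining.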

[17] = read-out: CD69, CD69 (gene 969); experiment: BSK_SAg_CD69: BioMAP Diversity Plus: SAg Assay for CD69 Biomarker Activity (AID 2283089); settings: primary human HUVEC with PBMC; actives raise or lower the signal;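 as to AC50: cell surface CD69 protein quantified by ELISA with fluorescence detection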
In short: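 Values derive from bidirectional fitting relative to DMSO vehicle. Cells: umbilical vein endothelium plus peripheral blood mononuclear cells, treated 24 h before fluorescent ELISA for CD69.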

[18] = read-out: Monocyte Chemoattractant Protein-1 (MCP1), CCL2 (gene 6347); experiment: BSK_SAg_MCP1: BioMAP Diversity Plus: SAg Assay for Monocyte Chemoattractant Protein-1 (MCP1) Biomarker Activity (AID 2283090); settings: primary human HUVEC with PBMC; actives raise or lower the signal
In short: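 Values derive from bidirectional fitting of ELISA-measured MCP1 against DMSO controls. Readings were taken 24 h after dosing human vascular endothelial cells co-cultured with peripheral blood mononuclear cells under superantigen stimulation.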

[19] = read-out: E-selectin (Homo sapiens) (UniProt P16581); experiment: BSK_SAg_Eselectin: BioMAP Diversity Plus: SAg Assay for Eselectin Biomarker Activity (AID 2283091); settings: primary human HUVEC with PBMC; actives raise or lower the signal
In short: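 Human umbilical vein endothelial cells co-cultured with peripheral blood mononuclear cells, SAg system. E-selectin is measured by ELISA 24 h after dosing and fitted bidirectionally against DMSO. Cytotoxicity is checked by SRB staining of parallel cultures.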

[20] = read-out: Tumor necrosis factor (Homo sapiens) (UniProt P01375); experiment: BSK_LPS_TNFa: BioMAP Diversity Plus: LPS Assay for Tumour Necrosis Factor alpha (TNFa) Biomarker Activity (AID 2283085); settings: primary human HUVEC with PBMC; actives raise or lower the signal
In short: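 ELISA-based TNFa endpoint in a human endothelial–PBMC co-culture sampled 24 h post-exposure. Curves were fitted in both directions using DMSO as baseline of activity.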

Measured: AC50

Sequence of Tumor necrosis factor (Homo sapiens) (P01375 whole entry, looked up): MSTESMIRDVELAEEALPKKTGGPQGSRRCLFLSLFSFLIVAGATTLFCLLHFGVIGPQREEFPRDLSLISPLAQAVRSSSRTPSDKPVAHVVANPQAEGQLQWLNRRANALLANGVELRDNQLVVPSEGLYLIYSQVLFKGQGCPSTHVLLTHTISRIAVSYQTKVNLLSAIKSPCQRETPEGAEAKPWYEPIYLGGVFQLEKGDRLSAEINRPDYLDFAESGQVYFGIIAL
Sequence of E-selectin (Homo sapiens) (P16581 whole entry, looked up): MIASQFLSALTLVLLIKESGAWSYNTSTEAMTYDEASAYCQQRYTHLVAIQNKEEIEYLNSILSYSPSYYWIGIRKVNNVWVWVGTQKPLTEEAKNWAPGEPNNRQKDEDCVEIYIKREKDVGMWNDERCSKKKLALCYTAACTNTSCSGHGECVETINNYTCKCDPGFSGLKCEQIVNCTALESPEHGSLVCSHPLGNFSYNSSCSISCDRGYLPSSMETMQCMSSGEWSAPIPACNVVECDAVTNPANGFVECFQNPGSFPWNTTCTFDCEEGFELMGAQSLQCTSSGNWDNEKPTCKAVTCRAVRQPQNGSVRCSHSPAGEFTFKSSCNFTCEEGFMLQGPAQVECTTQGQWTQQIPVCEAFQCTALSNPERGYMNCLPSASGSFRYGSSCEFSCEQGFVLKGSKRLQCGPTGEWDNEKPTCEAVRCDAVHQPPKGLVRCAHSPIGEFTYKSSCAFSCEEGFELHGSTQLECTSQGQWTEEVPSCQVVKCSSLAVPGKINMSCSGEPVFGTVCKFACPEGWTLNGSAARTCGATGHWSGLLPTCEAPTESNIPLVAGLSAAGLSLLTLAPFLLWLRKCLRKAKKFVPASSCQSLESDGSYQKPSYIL

Cc1c([N+](=O)[O-])c(C)c([N+](=O)[O-])c(C(C)(C)C)c1[N+](=O)[O-]
active: [2] 34 µM | [3] 31.1 µM | [9] 11.4 µM | [15] 1.63 µM
not listed: [20]
inactive: all other assays above

CC(C)(C)c1cc([N+](=O)[O-])cc(C(C)(C)C)c1O
active: [2] 30.7 µM | [3] 11.3 µM | [5] 0.492 µM | [6] 0.345 µM | [8] 0.683 µM | [12] 0.452 µM | [15] 0.332 µM | [16] 0.474 µM | [17] 0.322 µM | [18] 0.458 µM | [19] 0.219 µM
inactive: [1] | [4] | [7] | [9] | [10] | [11] | [13] | [14]

OCCCCO
not listed: [1] | [2]
inactive: all other assays above

O=C(N[C@H]1CN2CCC1CC2)c1ccc2c(c1)OCCO2
active: [11] 2.86 µM
not listed: [20]
inactive: all other assays above

CC(C)(C)c1ccccc1O
active: [10] 3.18 µM
not listed: [4] | [20]
inactive: all other assays above

O=S(=O)(c1ccc(Cl)cc1)c1cc(Cl)c(Cl)cc1Cl
active: [1] 5.16 µM | [3] 0.58 µM | [15] 3.97 µM
not listed: [20]
inactive: all other assays above

Cc1ccc2nc3sc(=O)sc3nc2c1
inactive: [1] | [2] | [4] | [7] | [12] | [13] | [20] | [17] | [18]
active: [5] 4.27 µM | [6] 8.18 µM | [8] 3.67 µM | [9] 7.83 µM | [10] 6.93 µM | [11] 1.2 µM | [14] 7.61 µM | [15] 6.68 µM | [16] 6.41 µM | [19] 8.11 µM

O=S(=O)(C(Cl)(Cl)Cl)C(Cl)(Cl)Cl
active: [2] 2.37 µM | [3] 2.22 µM | [4] 3.52 µM | [5] 1.51 µM | [6] 2.4 µM | [7] 2.88 µM | [8] 5.31 µM | [9] 1.6 µM | [10] 4.15 µM | [12] 1.83 µM | [13] 3.21 µM | [14] 2.28 µM | [15] 2.64 µM | [16] 2.74 µM | [17] 3.57 µM | [18] 4.17 µM | [19] 3.13 µM
inactive: [1] | [11]

Oc1cc(Cl)c(Cl)cc1Cl
active: [2] 20 µM | [5] 14.1 µM | [6] 34.1 µM | [7] 32.3 µM | [8] 25.7 µM | [9] 32.6 µM | [10] 30.2 µM | [12] 20 µM | [14] 32 µM | [15] 26.8 µM | [16] 24.8 µM | [17] 20 µM | [18] 32.2 µM | [19] 26.5 µM
inactive: [1] | [3] | [4] | [11] | [13]

Oc1ccc(Cc2ccc(O)cc2)cc1
not listed: [20]
inactive: all other assays above

OC(Cc1ccccc1Cl)(Cn1cncn1)C1(Cl)CC1 (configuration not stated)
active: [11] 2.02 µM
not listed: [20]
inactive: all other assays above
